# Experimental data published in article PMC5540273 (PLoS ONE, 2017).
# Tests used:
# Settings in all cases: concentration: 1 μM, replicates: in singlicate; n = 1
# PAK1 = tested on: PAK1
# PAK2 = tested on: PAK2
# PAK3 = tested on: PAK3
# PAK4 = tested on: PAK4
# PAK6 = tested on: PAK6
# PAK7 = tested on: PAK7
# PCTK1 = tested on: T1, PCTK1
# T1 construct: gene CDK16
# PCTK2 = tested on: T2, PCTK2
# T2 construct: gene CDK17
# PCTK3 = tested on: T3, PCTK3
# T3 construct: gene CDK18
# PDGFRA = tested on: PDGFRA
# 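Also: KINOMEscan kinase panel screen.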
Structure (SMILES),%Inh (PAK1),%Inh (PAK2),%Inh (PAK3),%Inh (PAK4),%Inh (PAK6),%Inh (PAK7),%Inh (PCTK1),%Inh (PCTK2),%Inh (PCTK3),%Inh (PDGFRA)
C[C@@H]1CCN(C(=O)CO)C[C@@H]1N(C)c1ncnc2[nH]ccc12,0%,0%,0%,0%,0%,2%,0%,0%,4%,0%
Cc1ccc(O)cc1Nc1cc(C(F)(F)F)nc2ccc(-c3ccncc3)cc12 [GW630823],21%,10%,0%,21%,20%,7%,0%,2%,0%,0%
O=C(NCCCN1CCCC1=O)c1cnc(NCc2cc(Cl)ccc2Cl)nc1NC1CCNCC1,5%,0%,0%,3%,0%,0%,0%,0%,10%,0%
CSc1nn2c(=O)cc(N3CCOCC3)nc2n1Cc1cccc(Cl)c1Cl [GSK2347225],13%,13%,15%,0%,0%,26%,15%,0%,0%,0%
Fc1cccc(COc2ccc(Nc3ncnc4nn5ccccc5c34)cc2Cl)c1 [GW689066],15%,15%,8%,15%,0%,0%,0%,0%,0%,0%
COc1ccc(-c2oc3ncnc(N)c3c2-c2ccc(OC)cc2)cc1 [SB-589132],0%,16%,14%,0%,0%,0%,0%,0%,14%,17%
CCn1c(-c2ccncc2)nc2cnccc21 [SB-735216],0%,47%,0%,0%,0%,0%,0%,0%,0%,13%
CCc1nc(-c2cccc(C)c2)c(-c2ccnc(NC(=O)c3ccccc3)c2)s1,0%,0%,2%,0%,3%,0%,24%,7%,1%,0%
Cc1cc(N2CCC(NS(=O)(=O)c3ccc(F)cc3)CC2)nc(Nc2cccc(C#N)c2)n1.O=C(O)C(F)(F)F [GSK1653537],0%,19%,6%,0%,0%,0%,0%,0%,18%,0%
COc1ccc(NC(=O)Nc2ccc(C)c(-c3ccc(C(=O)Nc4ccncc4)cc3)c2)cc1 [GSK1398475],0%,0%,3%,0%,0%,9%,0%,0%,0%,28%
O=C(c1ccc(-c2cc(-c3c[nH]nc3-c3ccccn3)ccn2)cc1)N1CCCC1 [GW792479],8%,0%,0%,16%,9%,0%,0%,0%,3%,0%
Nc1nccc2scc(-c3ccc4c(c3)CCN4C(=O)Cc3cc(F)ccc3F)c12 [GSK2587663],1%,0%,19%,0%,0%,0%,0%,0%,20%,0%
CC(C)N1CCC(n2cnc(-c3ccc(F)cc3)c2-c2ccnc(N)n2)CC1 [SB-223132],19%,23%,0%,26%,0%,0%,0%,0%,7%,0%
Cl.c1ccc(Cn2ccc3cc(Nc4ncnc5ccccc45)ccc32)cc1 [GW275568],12%,13%,0%,9%,8%,35%,0%,16%,18%,2%
Oc1ccc2ncnc(Nc3ccc(OCc4ccccc4)cc3)c2c1 [GI262866],22%,29%,87%,0%,0%,0%,10%,0%,13%,0%
Fc1cccc(COc2ccc(Nc3ncnc4sc(-c5ccc[nH]5)cc34)cc2Cl)c1 [GW707818],6%,5%,0%,6%,11%,12%,0%,22%,0%,0%
Nc1nc(-c2cccnc2)c(-c2ccnc3ccccc23)s1 [GW684083],0%,4%,20%,0%,0%,0%,0%,0%,11%,0%

Structure (SMILES),%Inh (PAK1),%Inh (PAK2),%Inh (PAK3),%Inh (PAK4),%Inh (PAK6),%Inh (PAK7),%Inh (PCTK1),%Inh (PCTK2),%Inh (PCTK3),%Inh (PDGFRA)
CN1c2ccc(-c3ccc(C(=O)NCCO)cc3)cc2-c2[nH]ncc2S1(=O)=O,12%,32%,20%,35%,7%,16%,0%,28%,0%,35%
Fc1ccc(Nc2nccc(-c3c(-c4ccc(Cl)cc4)nn4ncccc34)n2)cc1F [GW829058],21%,24%,15%,27%,34%,14%,23%,0%,13%,19%
CC(=O)Nc1n[nH]c2ncc(-c3ccccc3)cc12 [SB-548492],0%,32%,0%,4%,12%,0%,3%,7%,4%,51%
O=C(Nc1ccccc1F)NC1CCN(c2ccnc(Nc3ccc(F)cc3)n2)C1 (stereo not shown) [GSK1379722],2%,16%,0%,0%,0%,0%,6%,0%,18%,0%
COC(=O)c1c(-c2ccccc2)c2cc(Cl)ccc2c(=O)n1Cc1ccc(S(C)(=O)=O)cc1,6%,0%,0%,0%,0%,0%,28%,3%,0%,15%
Cn1cc(-c2ccc3c(c2)CCN3C(=O)Cc2cccc(C(F)(F)F)c2)c2c(N)ncnc21 [GSK2606414],0%,0%,25%,0%,0%,0%,4%,0%,0%,38%
Fc1ccc(-c2ncn(CCCNCc3ccccc3)c2-c2ccncc2)cc1,30%,25%,0%,11%,11%,14%,7%,0%,8%,0%
Cc1cccc(-c2nc(Nc3ccc4[nH]nnc4c3)c3ccccc3n2)n1 [GW867587],9%,41%,0%,0%,0%,0%,0%,0%,0%,0%
COc1ccc(Nc2nccc(N3CCC(NC(=O)c4cccc(NC(C)=O)c4)C3)n2)cc1 (stereo not shown) [GSK1379732],0%,0%,0%,0%,0%,6%,0%,10%,1%,0%
CS(=O)(=O)CCNCc1ccc(-c2ccc3ncnc(Nc4ccc(OCc5ccccc5)c(Cl)c4)c3c2)o1.Cl [GW574783],0%,0%,7%,0%,0%,0%,0%,0%,0%,0%
FC(F)(F)c1ccc(-c2cc(-c3c[nH]nc3-c3ccccn3)ccn2)cc1 [GW599550],11%,28%,32%,0%,0%,0%,0%,11%,25%,11%
COc1ccc(NC(=O)c2ccc(-c3cc(-c4nnc(C)o4)ccc3C)cc2)cc1 [GW595885],0%,0%,0%,0%,0%,0%,6%,0%,24%,0%
Cc1ccc(NC(=O)c2cccc(C#N)c2)cc1-c1ccc(C(=O)Nc2ccncc2)cc1 [GSK1398463],16%,21%,0%,0%,0%,1%,2%,0%,18%,86%
Cn1ccc2ncnc(Oc3ccc(NC(=O)Nc4cccnc4)c(Cl)c3)c21,17%,24%,38%,1%,16%,0%,19%,12%,0%,91.8%
Clc1ccc(-c2cc(-c3c[nH]nc3-c3ccccn3)ccn2)cc1 [GW681251],3%,0%,2%,39%,1%,0%,0%,0%,12%,0%
Fc1cccc(COc2ccc(Nc3ncnc4cc[nH]c34)cc2Cl)c1,30%,35%,10%,26%,0%,22%,5%,48%,10%,22%
CNc1nccc(-c2c(-c3ccc(F)cc3)ncn2CCCN2CCOCC2)n1 [SB-222516],65%,85%,0%,0%,0%,0%,0%,0%,0%,0%
